± gives the standard deviation.
What was measured:
[1] = system: MILI (PIWIL2) piRISC loaded with L1MC piRNA (26 nt); test: pre-steady-state target cleavage rate (min^-1); guide: L1MC piRNA 5'p-UAACUAAAUACUAUGCAAGCUGUAGG; higher = faster piRNA-guided slicing of the target;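 note: 1 nM active piRISC with 0.1 nM target library at 33 °C single turnover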
How it was run: (§1)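 A transcribed, DNA-blocked target RNA library […] was incubated at 33 °C for 0–8 or 0–960 min with 1 nM active affinity-purified piRISC carrying one synthetic guide, in HEPES–potassium acetate buffer with or without 500 nM GTSF1 partner protein. Uncleaved targets were then sequenced and normalised to depth and to weakly complementary targets. Data from three trials were pooled, with k3 capped at 0.0001 min^-1, and a burst-and-steady-state fit yielded the pre-steady-state cleavage rate.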

[2] = system: EfPiwi piRISC loaded with L1MC piRNA (26 nt); test: pre-steady-state target cleavage rate (min^-1); auxiliary factor: 500 nM Ephydatia muelleri Gtsf1; guide: L1MC piRNA 5'p-UAACUAAAUACUAUGCAAGCUGUAGG; MIWI and MILI are mouse PIWI proteins and EfPiwi is from a freshwater sponge; tags in brackets are library labels; higher = faster piRNA-guided slicing of the target
How it was run: as §1

[3] = auxiliary factor: 500 nM mouse GTSF1

| Sequence | pre-steady-state target cleavage rate [1, 3] | pre-steady-state target cleavage rate [2] | pre-steady-state target cleavage rate ([1]; auxiliary factor: none (no GTSF1)) |
| --- | --- | --- | --- |
| UCCUGCUAGAGCUUGCAUAGUAUUUAGUAA | 0.161 ± 0.023 | 0.00419 ± 0.0014 | – |
| UCCUGGAUGAGCUUGCAUAAUAUUUAGUUA | 0.266 ± 0.035 | 0.00543 ± 0.0021 | – |
| UCCUGCAACAGCUUGCAUAGUAUUUUCAAA | 0.104 ± 0.027 | 0.00269 ± 0.0017 | – |
| UCCUGCAUCAGCUUGCAUAGUAUUUUCAAA | 0.118 ± 0.029 | 0.00236 ± 0.0016 | – |
| UCCUGGAACAGCUUGCAUAGUAUUUGUUA | 0.0747 ± 0.021 | 0.00531 ± 0.0019 | – |
| UCCUGGAACACGAUGCAUAGUAUUUACAAA | 0.0623 ± 0.018 | 0.00408 ± 0.0037 | – |
| UCCUCCUACAGCUUGCAUUGUAUUAAGUUA | 0.132 ± 0.023 | 0.00681 ± 0.0032 | – |
| UCCUGGAUCAGCAUGCAUAGUAUUUAGAUA | 0.149 ± 0.017 | 0.0044 ± 0.0024 | – |
| UCCUGGAUCAGCUUGCAUAGAAUUUAGAUA | 0.0147 ± 0.0059 | 0.0036 ± 0.0019 | – |
| UCCUGCUACAGCUUGCAUAGUAUUUAGUAA | 0.182 ± 0.024 | 0.00553 ± 0.0022 | – |
| UCCUCCUACAGCUUGCAUAGUAUUAUCUUA | 0.105 ± 0.025 | 0.00351 ± 0.0027 | – |
| UCCUGGAUGAGGAUGCAUAGUAUUUAGAAA | 0.0101 ± 0.0046 | 0.0024 ± 0.0024 | – |
| UCCUGGAUCACCUUGCAUAGUAUUUAGAUA | 0.111 ± 0.025 | 0.00551 ± 0.005 | – |
| UCCUGGAUCAGCUUGCAUAGUAUUUAAUUA | 0.0429 ± 0.0097 | 0.00916 ± 0.0034 | – |
| UCCUCCUAGAGCUUGCAUAGUAUUUAGAUA | 0.123 ± 0.025 | 0.0043 ± 0.0018 | – |
| UCCUGGAACUCGUUGCAUAGUAUUUAGAAA | 0.136 ± 0.021 | 0.00502 ± 0.004 | – |
| UCCUCCUACUGCUUCCAUAGUAUUUAGUUA | 0.0403 ± 0.0098 | 0.0043 ± 0.0018 | – |
| UCCUGGUACAGCUUGCAUAGUAAUUAGAUA | – | 0.00477 ± 0.0031 | 0.00338 ± 0.0033 |
| UCCUGGAACAGCUAGCAUAGUAUUUAGAAA | 0.219 ± 0.034 | 0.00262 ± 0.0023 | – |
| UCCUGCUUGAGCUUGCAUAGUAUUUACAAA | 0.0564 ± 0.017 | 0.00279 ± 0.0023 | – |

| Sequence | pre-steady-state target cleavage rate [1, 3] | pre-steady-state target cleavage rate [2] | pre-steady-state target cleavage rate ([1]; auxiliary factor: none (no GTSF1)) |
| --- | --- | --- | --- |
| UCCUGCUACAGCUUGCAUAGUAUUUAGUGUA | 0.244 ± 0.048 | 0.00597 ± 0.0021 | – |
| UCCUCCUACAGCUUGCAUAGUAUUGAGUUA | 0.133 ± 0.026 | 0.00534 ± 0.002 | – |
| UCCUCCUACAGCUUGCAUAGUUAAUAGUAA | 0.0122 ± 0.0056 | 0.00511 ± 0.003 | – |
| UCCUGCUACUGCUUCCAUAGUAUUUAGUUA | 0.0453 ± 0.014 | 0.00205 ± 0.0016 | – |
| UCCUGGAUGAGCUAGCAUAGUAUUUUGUUA | 0.159 ± 0.036 | 0.00327 ± 0.003 | – |
| UCCUCCUACAGCUUGCAUAGAUUUUAGAAA | 0.0147 ± 0.0053 | 0.00312 ± 0.0024 | – |
| UCCUGGAUGAGCUUGCAAUAGUAUUUAGUUA | 0.00505 ± 0.0031 | 0.00597 ± 0.003 | – |
| UCCUGGUACACCUUGCAUAGUAUUAAGUUA | 0.218 ± 0.066 | 0.00356 ± 0.0032 | – |
| UCCUCCUACAGCUUGCAUAGGAUUUAGUUA | 0.0118 ± 0.0044 | 0.0113 ± 0.0028 | – |
| UCCUGGUACAGCUUGCAUUGUAUUUUGUUA | 0.0604 ± 0.018 | 0.00266 ± 0.0026 | – |
| UCCUGGAUGAGCUUGCCAUAGUAUUUAGUUA | 0.0808 ± 0.016 | 0.0035 ± 0.0026 | – |
| UCCUGGAACAGCUUGCAUAGUAUAUUGUUA | 0.153 ± 0.029 | 0.00533 ± 0.0022 | – |
| UCCUCCUACAGCUUGCAUAGUAUUUUGAAA | 0.148 ± 0.03 | 0.00602 ± 0.0032 | – |
| UCCUGGUACAGCUUGGAUAGUAUUUAGUAA | 0.202 ± 0.041 | 0.00283 ± 0.0021 | – |
| UCCUGGAACAGCUUGCAUAGUAUUUACAUA | 0.0382 ± 0.014 | 0.00316 ± 0.0025 | – |
| UCCUCGUACAGCUUCCAUAGUAUUUAGUUA | 0.0687 ± 0.018 | 0.00339 ± 0.0014 | – |
| UCCUGGAACAGCUUGCAUAGUAAUUAGAUA | 0.0936 ± 0.022 | 0.00318 ± 0.0015 | – |
| UCCUGGUUCAGCUUGCAUAGUAUUUAGAUA | 0.106 ± 0.022 | 0.00378 ± 0.002 | – |
| UCCUGCUACAGCUUGCAUAGUAUAUAGUAA | 0.0474 ± 0.018 | 0.00354 ± 0.0018 | – |
| UCCUGGAACAGCUUGCAUAGUAUUAAGAUA | 0.0769 ± 0.019 | 0.00257 ± 0.0022 | – |

| Sequence | pre-steady-state target cleavage rate [1, 3] | pre-steady-state target cleavage rate [2] | pre-steady-state target cleavage rate ([1]; auxiliary factor: none (no GTSF1)) |
| --- | --- | --- | --- |
| UCCUGCUACAGCUUGCCAUAGUAUUUAGUUA | 0.128 ± 0.015 | 0.00382 ± 0.0023 | – |
| UCCUGGAUGAGCUUGUCAUAGUAUUUAGUUA | 0.0971 ± 0.013 | 0.00721 ± 0.0027 | – |
| UCCUGCUAGAGCUUGCAUAGUAUUUAGAUA | 0.117 ± 0.015 | 0.00536 ± 0.0018 | – |
| UCCUGGUACAGCUUGCAUAGUAUUAACAAA | 0.0231 ± 0.0084 | 0.00261 ± 0.0023 | – |
| UCCUGCUACAGCUUGCAUAGUAUUUAGAUUA | 0.135 ± 0.023 | 0.00658 ± 0.0023 | – |
| UCCUGGAUGAGCUUGCAUAGUAAUUAGAUA | 0.0197 ± 0.0088 | 0.00341 ± 0.0028 | – |
| UCCUGGAUGUGCUUGCAUAAUAUUUAGUUA | 0.158 ± 0.018 | 0.00327 ± 0.0027 | – |
| UCCUGGUACAGCUAGCAUAGUAUUUAGAAA | 0.0357 ± 0.013 | 0.00319 ± 0.0022 | – |
| UCCUGGAACAGCUUGCAUACUAUUUAGUAA | 0.0934 ± 0.025 | 0.00398 ± 0.0022 | – |
| UCCUGCUACAGCUUGCAUAGUAUUAAGAUA | 0.019 ± 0.0078 | 0.00501 ± 0.0016 | – |
| UCCUGCUACAGCUUGCAUUGUAUUUACAAA | 0.0245 ± 0.01 | 0.00313 ± 0.0028 | – |
| UCCUCCUAGAGCUUGCAUAGUAUUUAGAAA | 0.069 ± 0.016 | 0.00517 ± 0.0019 | – |
| UCCUGCUACACCUUGCAUACUAUUUAGUUA | 0.0767 ± 0.022 | 0.00403 ± 0.0024 | – |
| UCCUGGAACACCUUGCAUAGUAUUUUGUUA | 0.14 ± 0.035 | 0.00343 ± 0.0029 | – |
| UCCUGCUUGAGCUUGCAUAGUAUUUUCAAA | 0.0372 ± 0.013 | 0.00207 ± 0.0018 | – |
| UCCUGCUACAGGUUCCAUAGUAUUUAGUUA | 0.00943 ± 0.0066 | 0.00222 ± 0.0021 | – |
| UCCUGCUACAGCAUGCAUAGUAUUUAGAUA | 0.179 ± 0.033 | 0.00378 ± 0.0015 | – |
| UCCUGCUACAGCUUGCAUAGUUUUUAGAUA | 0.0373 ± 0.011 | 0.00319 ± 0.0018 | – |
| UCCUGCUACAGCUUGCAUAGUUUUUUCAAA | 0.0433 ± 0.014 | 0.00248 ± 0.0022 | – |
| UCCUGCUACAGCUAGCAUAGUAUUUUGUUA | 0.244 ± 0.031 | 0.0057 ± 0.0021 | – |

Reference: the supplement of paper PMC10338343
